According to PubChem BioAssay:
Active and inactive are the calls of the source.

Experiments:
[1] = test system: XIP peptide (Xip251-270) binding; assay: small-molecule binders of XIP peptide, primary screen, biochemical, small-molecule microarray, fluorescence 635/667 nm, 0.1 µg/mL protein (AID 1182); conditions: fluorescent protein binding, 635 nm, higher = more signal, called active from +8 up or from −8 down
XIP peptide (Xip251-270) = assay: small-molecule binders of XIP peptide, primary screen, biochemical, small-molecule microarray, fluorescence 635/667 nm, 0.5 µg/mL protein (AID 1183); conditions: small-molecule microarray binding, fluorescence 635 nm; higher = more signal
[2] = Plasmodium falciparum growth inhibition, primary screen, strain 3D7, DAPI fluorescence, 100 nL (AID 1184);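 note: parasites grown inside human red blood cells in medium with human serum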; conditions: P. falciparum 3D7 growth, 3 d, higher = more signal
[3] = molecular target: Homeobox protein Hox-A13 (Mus musculus) (UniProt Q62424); assay: inhibitors of HoxA13-DNA binding, primary screen, biochemical, fluorescence polarization, labeled oligonucleotide (AID 1185); conditions: 15 min, higher = more signal, called active from +8 up or from −8 down
Homeobox protein Hox-A13 (Mus musculus), sequence (Q62424 whole entry, looked up): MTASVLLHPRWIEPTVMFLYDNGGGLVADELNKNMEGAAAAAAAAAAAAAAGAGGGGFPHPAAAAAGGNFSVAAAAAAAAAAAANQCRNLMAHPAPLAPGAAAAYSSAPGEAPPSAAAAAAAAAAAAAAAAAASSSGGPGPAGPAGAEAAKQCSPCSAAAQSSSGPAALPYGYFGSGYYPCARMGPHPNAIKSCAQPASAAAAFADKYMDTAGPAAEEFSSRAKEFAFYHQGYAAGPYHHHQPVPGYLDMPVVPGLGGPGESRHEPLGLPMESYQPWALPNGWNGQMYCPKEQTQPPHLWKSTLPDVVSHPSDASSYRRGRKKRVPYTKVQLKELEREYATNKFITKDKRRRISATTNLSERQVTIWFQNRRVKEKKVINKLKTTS

Compound | composite z-score [1] | composite z-score (XIP peptide (Xip251-270)) | z-score [2] | z-score [3]
CCC(=O)[C@@]1(O)C(=O)N2C(=C3C(=O)OCC[C@@H]31)N(Cc1ccccc1)C(C)=C(C(=O)OC)[C@H]2c1ccccc1 | -0.0955 (inactive) | 0.177 | 0.663 | -0.219 (inactive)
COC(=O)CC=C[C@H](C)[C@@H](OCc1cccc(Br)c1)[C@@H](C)[C@H](OC)C1CCCCC1 | 0.685 (inactive) | 0.768 | 0.536 | 0.0373 (inactive)
C=C(C)C(=O)OCC1CN2[C@@H](CC[C@@H](C)[C@@H]2c2ccc(Br)cc2)C(=O)O1 (some centres not stated) | -0.0135 (inactive) | 0.446 | -0.19 | -1.71 (inactive)
CO[C@@H]1COC(=O)[C@H](CCSC)NC(=O)CC=C[C@@H](C)COC(=O)CCC[C@H]1C | 1.2 (inactive) | 0.929 | -0.766 | -2.31 (inactive)
CC(CCN1CCCCc2nc(C)c(C)cc21)=NOC[C@@H](O)COCc1ccco1 | 2.22 (inactive) | 0.863 | -0.246 | -4.37 (inactive)
CCOC(=O)[C@H](CC(C)C)NC(=O)CCC1CC(OC(=O)NCc2cccc3ccccc23)CC2(CCCC(COC(=O)NCc3ccncc3)O2)O1 (some centres not stated) | 1.56 (inactive) | 0.53 | -0.652 | -6.29 (inactive)
CC(C)(C)N1C(=O)[C@H]2[C@H]3[C@H](O)[C@H](O)CC(=NOCc4ccccc4)[C@H]3CC[C@H]2C1=O | 0.082 (inactive) | -0.112 | 0.195 | -4.16 (inactive)
COC(=O)C=CCCc1coc(C=CCNC(=O)OC)n1 | 0.56 (inactive) | 0.868 | -0.92 | -2.9 (inactive)
